Among the data in the supplement of paper PMC10849652 are log2 fold change values, retold here.

Of roughly 7,900 targets only a part is listed; those with a hit were picked by preference. About 0.6% of all pairs of compound and target were hits. Values without a mark were called inactive.

UniProt Q9H777, sequence (Q9H777 whole entry, looked up): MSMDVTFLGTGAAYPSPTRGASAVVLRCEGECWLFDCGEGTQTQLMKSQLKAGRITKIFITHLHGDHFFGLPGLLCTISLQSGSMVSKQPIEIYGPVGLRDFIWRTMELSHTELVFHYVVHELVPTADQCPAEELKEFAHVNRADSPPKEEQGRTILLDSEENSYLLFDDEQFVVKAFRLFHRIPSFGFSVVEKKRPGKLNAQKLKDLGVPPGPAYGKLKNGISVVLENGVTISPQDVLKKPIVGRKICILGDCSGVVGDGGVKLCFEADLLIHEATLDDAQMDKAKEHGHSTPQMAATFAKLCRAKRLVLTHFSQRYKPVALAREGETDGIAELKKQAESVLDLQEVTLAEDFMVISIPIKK
UniProt Q6P3W2, sequence (Q6P3W2 whole entry, looked up): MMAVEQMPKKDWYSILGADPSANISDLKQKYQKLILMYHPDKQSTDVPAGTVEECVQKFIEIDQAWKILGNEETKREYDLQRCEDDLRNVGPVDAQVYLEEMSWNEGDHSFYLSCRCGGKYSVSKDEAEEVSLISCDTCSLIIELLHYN
UniProt Q86YN1, sequence (Q86YN1 whole entry, looked up): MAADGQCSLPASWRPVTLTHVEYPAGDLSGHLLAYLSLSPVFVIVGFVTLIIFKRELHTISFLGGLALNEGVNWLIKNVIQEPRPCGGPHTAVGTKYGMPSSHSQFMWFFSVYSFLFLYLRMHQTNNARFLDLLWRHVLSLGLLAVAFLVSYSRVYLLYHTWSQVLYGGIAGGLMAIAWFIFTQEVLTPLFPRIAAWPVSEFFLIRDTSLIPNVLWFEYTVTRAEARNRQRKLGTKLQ
UniProt Q2TBE0, sequence (Q2TBE0 whole entry, looked up): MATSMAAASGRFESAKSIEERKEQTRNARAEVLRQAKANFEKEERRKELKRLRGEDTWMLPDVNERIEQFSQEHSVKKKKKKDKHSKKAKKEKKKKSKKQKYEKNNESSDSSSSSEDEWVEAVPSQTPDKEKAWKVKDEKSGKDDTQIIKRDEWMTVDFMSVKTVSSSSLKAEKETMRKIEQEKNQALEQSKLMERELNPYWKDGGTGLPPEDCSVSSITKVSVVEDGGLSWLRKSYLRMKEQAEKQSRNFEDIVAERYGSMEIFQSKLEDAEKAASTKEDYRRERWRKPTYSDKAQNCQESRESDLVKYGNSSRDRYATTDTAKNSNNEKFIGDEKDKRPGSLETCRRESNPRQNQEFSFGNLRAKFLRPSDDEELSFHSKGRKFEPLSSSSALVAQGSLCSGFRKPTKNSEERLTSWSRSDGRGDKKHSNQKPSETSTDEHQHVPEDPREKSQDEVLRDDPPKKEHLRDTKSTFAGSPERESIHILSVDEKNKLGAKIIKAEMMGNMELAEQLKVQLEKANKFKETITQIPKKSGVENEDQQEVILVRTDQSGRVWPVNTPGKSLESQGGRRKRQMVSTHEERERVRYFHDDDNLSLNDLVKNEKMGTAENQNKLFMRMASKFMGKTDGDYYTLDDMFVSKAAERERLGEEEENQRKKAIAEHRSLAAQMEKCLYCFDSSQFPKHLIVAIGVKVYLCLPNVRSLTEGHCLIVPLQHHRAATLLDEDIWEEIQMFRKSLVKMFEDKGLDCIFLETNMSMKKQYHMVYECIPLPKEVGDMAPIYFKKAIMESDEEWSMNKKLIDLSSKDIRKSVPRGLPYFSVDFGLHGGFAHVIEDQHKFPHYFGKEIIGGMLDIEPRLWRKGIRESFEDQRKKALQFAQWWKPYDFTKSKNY
UniProt Q96GQ7, sequence (Q96GQ7 whole entry, looked up): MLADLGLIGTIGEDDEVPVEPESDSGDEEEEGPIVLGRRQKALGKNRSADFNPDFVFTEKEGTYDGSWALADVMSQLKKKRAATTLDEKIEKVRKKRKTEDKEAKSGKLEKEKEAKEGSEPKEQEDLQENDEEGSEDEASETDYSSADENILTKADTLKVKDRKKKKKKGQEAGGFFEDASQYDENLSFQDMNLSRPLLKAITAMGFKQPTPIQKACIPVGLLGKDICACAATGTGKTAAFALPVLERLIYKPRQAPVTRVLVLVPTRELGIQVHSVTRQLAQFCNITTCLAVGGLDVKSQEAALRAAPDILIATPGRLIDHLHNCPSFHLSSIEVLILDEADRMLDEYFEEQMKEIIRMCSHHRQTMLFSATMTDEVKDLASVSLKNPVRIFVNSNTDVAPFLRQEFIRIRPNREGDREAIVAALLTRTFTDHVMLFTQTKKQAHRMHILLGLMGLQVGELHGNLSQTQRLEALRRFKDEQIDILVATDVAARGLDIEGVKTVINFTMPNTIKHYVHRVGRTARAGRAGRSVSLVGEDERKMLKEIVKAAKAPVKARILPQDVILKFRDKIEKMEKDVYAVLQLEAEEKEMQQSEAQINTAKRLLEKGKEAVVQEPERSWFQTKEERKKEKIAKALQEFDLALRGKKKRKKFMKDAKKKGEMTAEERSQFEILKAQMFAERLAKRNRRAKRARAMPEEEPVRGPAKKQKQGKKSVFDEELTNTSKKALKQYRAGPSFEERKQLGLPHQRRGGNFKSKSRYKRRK
UniProt Q6UX07, sequence (Q6UX07 whole entry, looked up): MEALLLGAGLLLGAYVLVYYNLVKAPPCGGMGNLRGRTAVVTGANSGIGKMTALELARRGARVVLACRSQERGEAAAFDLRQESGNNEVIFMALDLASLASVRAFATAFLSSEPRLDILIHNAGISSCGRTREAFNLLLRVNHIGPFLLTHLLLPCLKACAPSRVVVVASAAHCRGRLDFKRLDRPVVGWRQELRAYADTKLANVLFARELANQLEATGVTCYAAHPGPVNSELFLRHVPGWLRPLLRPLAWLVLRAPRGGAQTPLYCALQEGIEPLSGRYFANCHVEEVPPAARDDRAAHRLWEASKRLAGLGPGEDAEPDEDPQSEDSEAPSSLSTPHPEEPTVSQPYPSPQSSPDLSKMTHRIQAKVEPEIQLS
UniProt P32519, sequence (P32519 whole entry, looked up): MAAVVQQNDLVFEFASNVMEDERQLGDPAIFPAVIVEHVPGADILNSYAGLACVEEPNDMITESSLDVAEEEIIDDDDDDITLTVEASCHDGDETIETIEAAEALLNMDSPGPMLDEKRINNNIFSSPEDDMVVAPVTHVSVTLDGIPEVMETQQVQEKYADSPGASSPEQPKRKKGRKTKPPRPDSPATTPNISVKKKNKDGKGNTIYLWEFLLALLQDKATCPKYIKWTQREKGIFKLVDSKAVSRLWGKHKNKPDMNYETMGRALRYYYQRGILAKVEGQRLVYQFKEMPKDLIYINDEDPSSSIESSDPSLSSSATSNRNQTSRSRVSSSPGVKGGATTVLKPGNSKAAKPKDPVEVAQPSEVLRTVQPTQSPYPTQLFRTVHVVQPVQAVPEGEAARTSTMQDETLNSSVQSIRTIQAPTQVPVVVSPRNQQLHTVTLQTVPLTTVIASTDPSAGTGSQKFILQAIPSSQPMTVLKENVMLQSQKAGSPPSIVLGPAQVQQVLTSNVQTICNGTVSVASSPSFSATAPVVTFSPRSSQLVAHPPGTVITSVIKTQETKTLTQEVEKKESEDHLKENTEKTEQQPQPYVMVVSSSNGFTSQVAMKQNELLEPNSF
UniProt O00418, sequence (O00418 whole entry, looked up): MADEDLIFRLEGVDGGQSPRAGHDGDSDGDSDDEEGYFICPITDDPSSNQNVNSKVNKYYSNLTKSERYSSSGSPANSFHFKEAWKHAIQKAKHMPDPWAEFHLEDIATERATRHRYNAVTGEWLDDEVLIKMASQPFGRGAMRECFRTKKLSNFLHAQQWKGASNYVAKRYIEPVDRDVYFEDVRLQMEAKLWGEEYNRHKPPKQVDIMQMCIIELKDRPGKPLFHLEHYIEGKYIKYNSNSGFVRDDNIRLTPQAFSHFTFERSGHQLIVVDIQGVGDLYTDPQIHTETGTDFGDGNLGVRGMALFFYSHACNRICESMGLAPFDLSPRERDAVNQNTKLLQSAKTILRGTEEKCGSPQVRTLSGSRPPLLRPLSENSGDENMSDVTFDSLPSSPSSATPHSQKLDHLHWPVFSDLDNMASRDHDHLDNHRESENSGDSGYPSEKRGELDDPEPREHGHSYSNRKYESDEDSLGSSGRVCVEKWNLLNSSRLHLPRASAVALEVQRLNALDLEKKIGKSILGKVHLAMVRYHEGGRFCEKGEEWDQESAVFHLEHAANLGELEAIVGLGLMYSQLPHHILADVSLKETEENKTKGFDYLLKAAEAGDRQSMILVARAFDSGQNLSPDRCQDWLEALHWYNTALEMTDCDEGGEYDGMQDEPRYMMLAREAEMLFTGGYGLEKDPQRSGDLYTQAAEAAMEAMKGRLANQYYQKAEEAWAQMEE
UniProt Q96RI0, sequence (Q96RI0 whole entry, looked up): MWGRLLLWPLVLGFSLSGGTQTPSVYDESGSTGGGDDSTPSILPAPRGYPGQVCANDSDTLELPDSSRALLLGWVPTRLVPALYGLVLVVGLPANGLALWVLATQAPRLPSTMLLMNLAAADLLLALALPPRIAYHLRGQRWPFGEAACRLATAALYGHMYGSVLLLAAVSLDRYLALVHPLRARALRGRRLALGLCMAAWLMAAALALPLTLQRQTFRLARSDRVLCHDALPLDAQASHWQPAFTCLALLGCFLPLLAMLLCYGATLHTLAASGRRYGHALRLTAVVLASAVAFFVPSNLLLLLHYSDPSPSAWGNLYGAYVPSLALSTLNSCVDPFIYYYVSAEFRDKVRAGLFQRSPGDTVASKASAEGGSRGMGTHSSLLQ
UniProt Q9H410, sequence (Q9H410 whole entry, looked up): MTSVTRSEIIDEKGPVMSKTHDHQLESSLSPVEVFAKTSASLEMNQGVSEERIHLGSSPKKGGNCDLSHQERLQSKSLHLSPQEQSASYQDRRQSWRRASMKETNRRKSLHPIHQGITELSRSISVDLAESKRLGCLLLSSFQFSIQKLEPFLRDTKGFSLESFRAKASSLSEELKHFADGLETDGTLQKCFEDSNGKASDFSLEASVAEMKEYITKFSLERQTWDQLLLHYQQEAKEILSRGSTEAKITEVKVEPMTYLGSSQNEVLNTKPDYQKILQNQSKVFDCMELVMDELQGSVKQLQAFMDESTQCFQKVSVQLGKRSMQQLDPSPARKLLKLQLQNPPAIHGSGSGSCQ

Compound in the first test: Cc1ncc(-c2ccnc(Nc3ccc(S(C)(=O)=O)cc3)n2)n1C(C)C
Description: log2 fold change, soluble protein after heating vs DMSO (PISA); higher = thermal stabilisation; K562 cells, 10 uM, 30 min; active = over 0.2 and 3.5 SD of the protein, either way, in both replicates (recomputed). The essentials:
(§1)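 Thermal stability values are relative to control samples and come from duplicates. They are expressed as log2 fold changes. For measurement, K562 cells (2×10^6 cells/mL) received 10 μM compound for 30 min, and aliquots were heated for 3 min over 48°C-58°C, pooled, and extracted at 4°C in PBS with 0.5% NP-40. Soluble protein, the supernatant after 21,000xg for 90 min, was quantified by TMTpro 16plex LC-MS/MS with equalised channel sums.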
Regarding FAM135A (UniProt Q9P2D6), the log2 fold change was -0.054.
The same measure, in the same setting: for DNAJC24 (UniProt Q6P3W2) the value was 0.016; for ENTPD7 (UniProt Q9NQZ7), 0.056; for ELF1 (UniProt P32519), 0.122.
Turning to EIF4G3 isoform 3 (UniProt O43432), the log2 fold change was 0.052.
Still for that read-out and setting: for DDX11 (UniProt Q96FC9) the value was 0.098.
In the case of DCAF4 (UniProt Q8WV16), the log2 fold change was -0.093.
In the case of EIF3J isoform 2 (UniProt O75822), the log2 fold change is -0.013.
On the same count and under the same terms, for EID1 (UniProt Q9Y6B2) the value was -0.032; for DDX27 (UniProt Q96GQ7), 0.3.
Still for that read-out and setting: next, ELMO1 (UniProt Q92556): -0.001; DSN1 (UniProt Q9H410): 0.104.
Turning to DDX46, A0A0C4DG89, the log2 fold change was 0.032.
In the case of DOLPP1 (UniProt Q86YN1), the log2 fold change is -0.023.
The same measure, in the same setting: for DHRS13 (UniProt Q6UX07) the value was -0.106.
On the same count and under the same terms, for ELAC1 (UniProt Q9H777) the value was -0.103.

Compound in another test: Cn1cc(-c2ccc3c(c2)CCN3C(=O)Cc2cccc(C(F)(F)F)c2)c2c(N)ncnc21
The test is described as above. The essentials:
as §1
Regarding CWF19L2 (UniProt Q2TBE0), the log2 fold change is -0.102.
On to DNAJC24 (UniProt Q6P3W2), for which the log2 fold change is -0.1.
Regarding ELF1 (UniProt P32519), the log2 fold change was 0.003.
Same read-out and setting: next, F2RL3 (UniProt Q96RI0): -0.051; EZH2 isoform 2 (UniProt Q15910): 0.055.
Same read-out and setting: next, EIF4G3 isoform 3 (UniProt O43432): -0.073; ELOVL7 (UniProt A1L3X0): -0.057; CTSS (UniProt P25774): -0.07.
Consider EEF2K (UniProt O00418), for which the log2 fold change was -0.108.
In the case of DYNC1I2 isoform 2 (UniProt Q13409), the log2 fold change was -0.311.
In the case of EIF4G1 (UniProt Q04637), the log2 fold change was -0.032.
Same read-out and setting: for DNAL1 (UniProt Q4LDG9) the value was 0.186.
FAM193B (UniProt Q96PV7): the log2 fold change is 0.171.
Take FAM117B (UniProt Q6P1L5): the log2 fold change was -0.029.
Still for that read-out and setting: for DDX27 (UniProt Q96GQ7) the value was -0.313; for DCP2 (UniProt Q8IU60), -0.021; for DNAJB1 (UniProt M0R128), -0.022.
Regarding DSN1 (UniProt Q9H410), the log2 fold change is 0.041.
Regarding EHBP1 (UniProt Q8NDI1), the log2 fold change was -0.076.
On the same count and under the same terms, next, DOLPP1 (UniProt Q86YN1): -0.045; DBNL (UniProt Q9UJU6): 0.308.
Still for that read-out and setting: for DHRS13 (UniProt Q6UX07) the value was 0.021.
Still for that read-out and setting: for DLK1 (UniProt P80370) the value was -0.279.
Consider ELAC1 (UniProt Q9H777), for which the log2 fold change was -0.032.

Compound in a further test: Cn1cc(-c2ccc3nnc(C(F)(F)c4ccc5ncccc5c4)n3n2)cn1
Described as above. An outline of the steps: as §1
In the case of CWF19L2 (UniProt Q2TBE0), the log2 fold change was 0.001.
For the target DNAJC24 (UniProt Q6P3W2), the log2 fold change is -0.201.
Consider ELF1 (UniProt P32519), for which the log2 fold change is 0.049.
Turning to F2RL3 (UniProt Q96RI0), the log2 fold change was 0.043.
The same measure, in the same setting: for EIF4G3 isoform 3 (UniProt O43432) the value was 0.056; for DDX11 (UniProt Q96FC9), -0.132.
On the same count and under the same terms, next, CTSS (UniProt P25774): -0.028; EEF2K (UniProt O00418): 0.
On to DYNC1I2 isoform 2 (UniProt Q13409), for which the log2 fold change is -0.067.
Same read-out and setting: for DCAF4 (UniProt Q8WV16) the value was 0.079; for DNAL1 (UniProt Q4LDG9), 0.012; for FAM117B (UniProt Q6P1L5), 0.072.
On to DDX27 (UniProt Q96GQ7), for which the log2 fold change was -0.151.
Same read-out and setting: next, DCP2 (UniProt Q8IU60): -0.033.
On the same count and under the same terms, for ELMO1 (UniProt Q92556) the value was 0.06; for DSN1 (UniProt Q9H410), 0.059; for EPHB4 (UniProt P54760), -0.051.
Consider DOLPP1 (UniProt Q86YN1), for which the log2 fold change was -0.006.
Same read-out and setting: for DHRS13 (UniProt Q6UX07) the value was -0.168.

Compound in another test: Cn1cncc1[C@@](N)(c1ccc(Cl)cc1)c1ccc2c(c1)c(-c1cccc(Cl)c1)cc(=O)n2C [tipifarnib]
The description is as above. The essentials:
as §1
As to CWF19L2 (UniProt Q2TBE0), the log2 fold change was 0.083.
The same measure, in the same setting: next, DNAJC24 (UniProt Q6P3W2): 0.084; DENND1A isoform 6 (UniProt Q8TEH3): -0.113.
With ENTPD7 (UniProt Q9NQZ7), the log2 fold change was 0.163.
Take ELF1 (UniProt P32519): the log2 fold change is -0.024.
Same read-out and setting: next, F2RL3 (UniProt Q96RI0): -0.016.
The same measure, in the same setting: for EZH2 isoform 2 (UniProt Q15910) the value was -0.021.
On the same count and under the same terms, next, EIF4G3 isoform 3 (UniProt O43432): 0.083; DDX11 (UniProt Q96FC9): 0.005; EEF2K (UniProt O00418): -0.092.
DYNC1I2 isoform 2 (UniProt Q13409): the log2 fold change is 0.177.
As for ENTR1 (UniProt Q96C92), the log2 fold change was 0.259.
Take EIF3J isoform 2 (UniProt O75822): the log2 fold change is 0.078.
The same measure, in the same setting: for EID1 (UniProt Q9Y6B2) the value was -0.097; for FAM193B (UniProt Q96PV7), -0.027.
DCP2 (UniProt Q8IU60): the log2 fold change is -0.112.
Same read-out and setting: next, CTNNBL1 (UniProt Q8WYA6): 0.022.
Consider DSN1 (UniProt Q9H410), for which the log2 fold change is 0.027.
On the same count and under the same terms, for EPHB4 (UniProt P54760) the value was -0.257; for DOLPP1 (UniProt Q86YN1), 0.075; for ELAC1 (UniProt Q9H777), 0.036.
